# Bioassay records: PubChem BioAssay, National Center for Advancing Translational Sciences (NCATS)
# Compounds with a hit are over-represented: about 19% of the library has one in this group of screens.
# TGFb SMAD3 inh – TGF-b pathway inhibition; HepG2 CAGA-GFP TGF-b/SMAD3 reporter, GFP fluorescence, 18 h; TGF-beta stimulated, 500 pg/mL final; Potency, µM (doses to about 46.1 µM), most hits filed as inhibitors; 410,000 compounds, 1.2% hits; AID 588855; also: nearly all actives have a fitted effect of over 65% in size
#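 HEPG2 CAGA-GFP reporter cells (1000/well, DMEM with 1% FBS) received compounds, then recombinant TGF-beta at 500 pg/mL final for 18 hours at 37 degrees C. Per-cell GFP summed per well was normalised to unstimulated and stimulated DMSO controls before curve fitting.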
# TDP1 block – TDP1 (human) enzyme inhibition; Q9NUW8; recombinant TDP1, AlphaScreen DNA substrate cleavage; Potency, µM (series often up to 130 µM), hits mostly inhibitors; 350,000 compounds, 0.28% hits; also: nearly all actives have a fitted effect of over 40% in size
# Target sequence (Q9NUW8 whole entry, looked up): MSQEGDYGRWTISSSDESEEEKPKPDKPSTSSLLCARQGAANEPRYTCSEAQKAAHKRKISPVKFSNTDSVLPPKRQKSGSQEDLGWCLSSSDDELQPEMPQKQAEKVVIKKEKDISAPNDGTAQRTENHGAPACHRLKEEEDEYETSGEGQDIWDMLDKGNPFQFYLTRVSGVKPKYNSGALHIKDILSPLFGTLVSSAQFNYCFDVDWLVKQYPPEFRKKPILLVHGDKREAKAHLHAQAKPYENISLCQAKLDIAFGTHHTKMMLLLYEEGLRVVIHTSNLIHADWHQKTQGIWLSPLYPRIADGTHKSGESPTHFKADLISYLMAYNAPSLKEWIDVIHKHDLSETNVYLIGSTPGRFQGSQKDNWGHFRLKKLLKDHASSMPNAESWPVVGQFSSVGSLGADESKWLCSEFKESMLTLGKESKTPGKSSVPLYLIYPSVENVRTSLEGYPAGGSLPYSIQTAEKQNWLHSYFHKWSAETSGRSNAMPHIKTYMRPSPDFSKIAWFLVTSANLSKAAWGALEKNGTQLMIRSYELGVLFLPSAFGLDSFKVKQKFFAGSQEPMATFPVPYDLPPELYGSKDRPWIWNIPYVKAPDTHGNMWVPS
#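 Tdp1 1 nM final; 15 min RT w/ cpd; substrate 15 nM, 5 min; beads 10 ug/ml, 10 min; AlphaScreen read. Neg ctrl: no enzyme.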
# TDP1 cell CPT – DT40-hTDP1 cell growth loss with CPT; chicken DT40 Tdp1-/-;hTDP1 cells + 20 nM CPT, ATP luminescence, 48 h; Potency, µM (highest dose often 46.2 µM), most hits filed as inhibitors; 420,000 compounds, 12% hits; AID 686979; also: nearly all actives have a fitted effect of over 55% in size
#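 Cell growth measured by CellTiter-Glo luminescence after a minimum 48 h, 37 C compound exposure with 20 nM CPT in Tdp1-knockout DT40 cells stably expressing hTDP1, seeded 400/well; qHTS titration format.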
# IL-1B inflam inh – blocks inflammasome-driven IL-1 beta release; THP-1 LPS/ATP IL-1B secretion, AlphaLISA, 16 h; hits give low values; activity change, % at 57.5 µM; 360,000 compounds, 4.7% hits; AID 743279; in the data active = activity change below about -50%; inconclusive = mostly about -30% to -49%
#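 Secreted IL-1B measured by AlphaLISA bead assay after 16 h compound exposure of THP-1 cells; compounds (final up to 57.5 uM) added 1 h before LPS (250 ng/mL) and ATP (1.25 mM) stimulation; lower signal means less secretion.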
# DT40 TDP1 no CPT – qHTS for Inhibitors of human tyrosyl-DNA phosphodiesterase 1 (TDP1): qHTS in cells in absence of CPT; DT40 Tdp1-/- hTDP1 cells, no CPT, ATP luminescence, 48 h; Potency, µM (doses to about 46.2 µM), hits mostly inhibitors; 420,000 compounds, 15% hits; AID 686978, 2013; also: nearly all actives have a fitted effect of over 55% in size
#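 Stably hTDP1-transfected Tdp1-null chicken DT40 cells were treated with library compounds minus camptothecin and grown for at least 48 hr at 37 °C, after which cellular ATP was quantified by luminescence.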
# HepG2 tox – HepG2 cytotoxicity, counter-screen for TGF-b inhibitors | Potency, µM (titrated, usually from 46.1 µM), actives largely listed as cytotoxic | HepG2 CAGA-GFP viability, ATP luminescence, 18 h | 410,000 compounds, 0.76% hits
#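 CellTiter-Glo luminescence gave cytotoxicity after 18 hours at 37 degrees C. The cells were HepG2 CAGA-GFP in 1% FBS DMEM, stimulated with 500 pg/mL TGF-beta after compound addition. %Activity was normalised to no-cell wells (complete cell-killing) and DMSO (no toxicity), and curves were fitted and classified.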
# A number is an active result; 0 = inactive; ? = inconclusive; - = not tested or not shown; [ ] = remark or other dose. Unless noted, calls follow the shape of the dose curve; as a rule, active = well fitted curve in the direction sought with a large enough effect; inconclusive = small, poorly fitted or top-dose-only effect, or another doubt; inactive = no such curve, though single readings can be large; an effect the other way counts as inactive or inconclusive.
SMILES,TGFb SMAD3 inh,TDP1 block,TDP1 cell CPT,IL-1B inflam inh,DT40 TDP1 no CPT,HepG2 tox
CCn1c2ccccc2c2cc(NC(=O)COc3ccccc3OC)ccc21,0,0,5.2µM,0,3.7µM,0
CCn1c(CCl)nc2cc(S(=O)(=O)N3CCOCC3)ccc21,0,0,7.3µM,-101,2.9µM,0
CCOC(=O)C(C)Oc1cccc2c(=O)n(CC(=O)NCc3ccc4c(c3)OCO4)ccc12 (configuration not stated),?,0,2.6µM,0,2.3µM,0
CCCCNC(=O)CCC1N=C2c3ccccc3N=C(SCC(=O)NCCc3ccc(OC)c(OC)c3)N2C1=O (configuration not stated),0,0,0,-,0,0
CCn1cc(C(=O)OCC(=O)Nc2ccc(C)c(Cl)c2)c(=O)c2ccc(C)nc21,0,0,0,-,0,0
CNC(=O)c1cc(S(=O)(=O)N2CC(C)OC(C)C2)ccc1N1CCOCC1 (configuration not stated),0,0,0,0,?,0
O=S(=O)(c1ccccc1C(F)(F)F)N1CCN(c2nc(-c3cccs3)nc3ccccc23)CC1,0,0,12.6µM,-,11.2µM,0
CCCc1ccc2oc(C(=O)NCCCN3CCOCC3)c(C)c2c1,0,0,?,0,?,0
CN1CCN(CCCNC(=O)c2ccc3c(c2)N(Cc2ccc(F)cc2)CCS3)CC1,?,0,16µM,0,?,0
COC(=O)c1sccc1-n1cc2c(c1-c1ccccc1)c(=O)n(C)c(=O)n2C,?,-,?,0,21µM,0
CC1C(=O)N(Cc2cn(CC3CCCCC3)nn2)CCS(=O)(=O)N1Cc1ccc(-c2ccccc2)cc1 (configuration not stated),?,-,23µM,0,15µM,0
CC(=O)Nc1ccc(SCC(=O)N(C)CC(=O)Nc2ccccc2Cl)cc1,0,0,0,0,?,0
CCOC(=O)N/N=C1/C[C@@H](O)[C@@H](O)[C@@H]2[C@@H]3C(=O)N(C(C)(C)C)C(=O)[C@H]3CC[C@H]12,-,0[21 µM],-,-,-,-
COc1ccc2c(c1)Cc1sc(NC(=O)c3ccccc3C)nc1-2,-,0,0,-,?,0
COC(=O)c1ccc(CSc2nnc(N)s2)cc1,0,0,0,0,0,0
CC(C)C[C@H]1CN=C(Nc2ccccc2)N1CCCC1CCCC1,?,-,15µM,-63,5.2µM,0
Cc1cc(C)nc(N/N=C/C2=C(N3CCOCC3)C(=C/c3ccccc3)/CC2)n1,?,0,16µM,0,12µM,0
CCOC(=O)C1CCN(S(=O)(=O)c2ccc3[nH]c(=O)ccc3c2)CC1,0,-,0,0,0,0
O=C1C2C3C=CC(C2C(=O)N1c1nccs1)C1C(=O)N(c2nccs2)C(=O)C31 (configuration not stated),0,-,0,0,0,0
COC(=O)c1ccccc1COc1cccn2c(N(C)Cc3cccs3)c(C)nc12,?,-,?,-78.2,?,0
COc1ccc(C(C)(O)c2nc(-c3ccccc3)cs2)cc1 (configuration not stated),0,-,18µM,0,13µM,0
Cc1ccsc1/C=N\NC(=O)c1n[nH]c2c1CCC2,0,0,3.3µM,0,3.3µM,0
COc1ccc(-c2cc(=O)c3ccccc3s2)cc1,0,0,?,-60,?,0
Cc1ccc(S(=O)(=O)N2CCN(C(=O)COC(=O)Cc3ccc(F)cc3)CC2)c(C)c1,0,0,0,0,0,0
CC(C)NC(=O)Nc1cccc2c1O[C@H](CN(C)S(C)(=O)=O)[C@@H](C)CN([C@H](C)CO)C2=O,0,0,0,0,0,0
SMILES,TGFb SMAD3 inh,TDP1 block,TDP1 cell CPT,IL-1B inflam inh,DT40 TDP1 no CPT,HepG2 tox
COc1cccc(C(=O)Nc2nc(-c3nnn(-c4cccc(Cl)c4C)c3C)ns2)c1,?,0,?,-,?,0
CCn1cnc2c(Nc3ccc(Cc4cccnc4)cc3)nc(C#N)nc21,-,0,-,-,-,-
COc1ccc(C(=O)NCC(=O)OCC(=O)Nc2ccc(C)c(S(=O)(=O)N(C)C)c2)cc1OC,0,0,0,0,0,0
COc1ccc(/C=C2/CCCC(C(=O)C(F)(F)F)=C2O)cc1OC,?,0,23.1µM,?,18.4µM,0
O=P(Cc1cc(Br)cc(Br)c1OCCO)(c1ccccc1)c1ccccc1,0,-,?,-,?,0
COc1ccc(COC(=O)c2c(C)nn(-c3ccccc3)c2Cl)cc1,0,56.2µM,0,0,0,0
CC(CC(=O)Nc1nnc(C(C)(C)C)s1)c1ccccc1 (configuration not stated),0,-,0,0,?,0
CCc1cc[n+](/C(C(=S)Nc2cccc(C)c2)=C(/[O-])c2ccc(C)c([N+](=O)[O-])c2)cc1,0,0,16µM,0,12µM,0
CCOc1ccccc1NC(=O)C(OC(=O)c1cnccn1)c1ccccc1 (configuration not stated),0,-,0,0,0,0
CC(C)(C)C(=O)N1CCN(c2ccnc3cc(Cl)ccc23)CC1,0,0,?,0,?,0
Cc1c(CCNC(=O)Cc2ccc(F)cc2)sc2nc(-c3ccc(F)cc3)nn12,0,0,?,-,?,0
CCOc1ccc(N2C(=O)CC(C(C)c3ccccc3)C2=O)cc1 (configuration not stated),0,-,0,0,0,0
COc1ccc(-c2nc3ccc(NC(C)=O)cc3c(=O)n2Cc2ccccc2)cc1COc1ccc(NC(C)=O)cc1,-,-,?,-,11.2µM,-
CCOc1ccc(-c2nc(CSCC(=O)N3CCN(c4cccc(OC)c4)CC3)c(C)o2)cc1,0,0,23µM,0,?,0
S=c1ncc2n[nH]nc2[nH]1,0,-,0,-,0,0
CC(=O)N1c2nc(-c3ccco3)nn2C2(CCCCC2)[C@@H]2CCCC[C@@H]21,0,0,?,-,?,0
COc1cc(Cl)c(C)cc1NCC(=O)Nc1cccc(S(=O)(=O)N2CCCC2)c1,0,0,?,0,?,0
CCCC(=NC(C)CC)C1=C(O)CC(c2ccccc2)CC1=O (configuration not stated),0,0,?,-67,?,0
Fc1ccc(Nc2nc3ccccc3c3nncn23)c(Cl)c1,0,0[12.3 µM],?,-,?,0
